Over roughly 33,000 sequences, “E-score (-0.5 to 0.5)” has its median near -0.043; the highest 2% begin near 0.37. This is one part of a sample in which the highest values are shown more often than they occur.
What follows are sequences tested against T1, Upc2 (UniProt Q12151) (assay: PBM E-score (8-mer binding enrichment) (E-score (-0.5 to 0.5)); higher = stronger / more preferred TF binding). Details: protein concentration: 200 nM; construct: GST-full length.
T1 sequence: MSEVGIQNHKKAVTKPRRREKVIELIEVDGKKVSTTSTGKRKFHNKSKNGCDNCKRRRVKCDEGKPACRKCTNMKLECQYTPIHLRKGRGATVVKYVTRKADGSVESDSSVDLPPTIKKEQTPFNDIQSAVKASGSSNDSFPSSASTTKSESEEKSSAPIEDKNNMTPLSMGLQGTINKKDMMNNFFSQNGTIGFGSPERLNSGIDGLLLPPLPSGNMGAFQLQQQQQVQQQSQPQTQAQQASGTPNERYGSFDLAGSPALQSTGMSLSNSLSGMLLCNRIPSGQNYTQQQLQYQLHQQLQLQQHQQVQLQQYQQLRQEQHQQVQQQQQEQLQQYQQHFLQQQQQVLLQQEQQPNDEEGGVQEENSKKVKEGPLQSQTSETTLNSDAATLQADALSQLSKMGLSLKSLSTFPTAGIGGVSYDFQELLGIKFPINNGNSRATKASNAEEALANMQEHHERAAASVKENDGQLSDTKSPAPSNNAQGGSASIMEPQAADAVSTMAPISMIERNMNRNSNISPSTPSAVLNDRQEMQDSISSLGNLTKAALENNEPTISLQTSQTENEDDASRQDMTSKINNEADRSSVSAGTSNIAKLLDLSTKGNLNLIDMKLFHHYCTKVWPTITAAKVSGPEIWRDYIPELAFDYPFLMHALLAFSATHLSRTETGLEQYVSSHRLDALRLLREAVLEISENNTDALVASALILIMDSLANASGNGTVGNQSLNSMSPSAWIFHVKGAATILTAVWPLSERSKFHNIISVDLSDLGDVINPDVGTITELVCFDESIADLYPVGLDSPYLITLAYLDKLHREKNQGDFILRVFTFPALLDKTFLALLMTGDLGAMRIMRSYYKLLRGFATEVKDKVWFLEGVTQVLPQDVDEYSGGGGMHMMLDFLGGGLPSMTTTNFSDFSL
Method in brief: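 PURExpress in vitro transcription/translation supplied GST-tagged yeast transcription factors, either full-length or DNA-binding domain. Applied at about 100-200 nM to universal all-10-mer Agilent arrays double-stranded by primer extension, the bound protein was detected with fluorescent anti-GST. E-scores, modified Wilcoxon-Mann-Whitney statistics, were given by the Universal PBM Analysis Suite to ungapped eight-base words pooled with their reverse complements after masliner normalisation.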

| Sequence | PBM E-score |
| --- | --- |
| AATATACA | 0.0677 |
| GCTACGAC | 0.379 |
| AACGATGA | 0.387 |
| CGTATAAG | 0.481 |
| AAAGATTC | 0.0374 |
| AACCTGCT | -0.0408 |
| CGCGTATC | 0.253 |
| AAATACGT | 0.109 |
| GGATTGTA | 0.107 |
| TTTCCAAA | -0.0113 |
| AGTATCAG | -0.235 |
| GACGTAAA | 0.228 |
| CGTCGTCA | 0.055 |
| AATACGAC | 0.435 |
| CGTACCTC | 0.361 |
| AGGGTAGG | -0.331 |
| CGTTTAAA | 0.47 |
| GAACGAGC | 0.465 |
| AGATAAGA | 0.0794 |
| GGGTATAC | 0.255 |
| CATAAACG | 0.462 |
| ACGGTACT | 0.0352 |
| GGAACGAC | 0.453 |
| CGTTTGAG | 0.396 |
| AATCGCAA | 0.0942 |

| Sequence | PBM E-score |
| --- | --- |
| CTCTCCAA | -0.0403 |
| AAGGTACG | 0.393 |
| AATTTGTC | 0.0333 |
| TCGTTTCA | 0.406 |
| AACGTATA | 0.443 |
| ATCGTCCG | -0.101 |
| AAAAGCGA | 0.175 |
| CACATAGG | -0.207 |
| CGCCGCTC | -0.0776 |
| CTACGCTA | -0.04 |
| CCGAGATC | 0.018 |
| TCATCAGA | -0.187 |
| ACCAGAAT | -0.00733 |
| GTAATATA | 0.197 |
| GCAAGCGA | 0.174 |
| CCGAGGTC | 0.0232 |
| ACCACCTC | -0.111 |
| AGTATAAA | 0.238 |
| CATTAAGC | 0.0328 |
| GGCATAAC | -0.0916 |
| CGCATACA | 0.114 |
| ACGAGAAA | 0.349 |
| AGAGAATG | 0.0339 |
| AGCGTATA | 0.444 |
| GAGAACGA | 0.36 |

| Sequence | PBM E-score |
| --- | --- |
| ACAAGACT | -0.00931 |
| AGACTGCG | -0.17 |
| ACGAGGGC | 0.388 |
| CCGTATAG | 0.485 |
| CCTGGCAA | -0.125 |
| CTTCATCC | -0.177 |
| AACATACG | 0.39 |
| ACGAGTCA | 0.249 |
| ATTCTGTA | 0.0418 |
| CGTACGGC | 0.381 |
| AGGTACGG | 0.354 |
| AGTTACGA | 0.383 |
| AATCGTAA | 0.368 |
| CGTTTGTC | 0.34 |
| ACTAAGAA | -0.0494 |
| AACGAGTT | 0.399 |
| ATGGCTCA | -0.1 |
| CGCAACGC | 0.0437 |
| AACGAAGT | 0.415 |
| CCGTAAAC | 0.396 |
| ACACGGCG | -0.0227 |
| GTATCGGA | 0.229 |
| GGGTATAA | -0.0582 |
| CGCGTAAG | 0.205 |
| CATACCGC | 0.00223 |

| Sequence | PBM E-score |
| --- | --- |
| ATTTATAA | 0.0439 |
| GATATGGA | 0.047 |
| GGCGTTCA | 0.0581 |
| GGGAACCA | -0.165 |
| GGCACAAC | -0.279 |
| ACCGACTA | 0.0499 |
| GTAAACTA | 0.172 |
| CATACGTC | 0.215 |
| AAACGAGG | 0.481 |
| ATTCGCAA | -0.00304 |
| CAGAACGA | 0.399 |
| GTCGTAGA | 0.386 |
| CCGGTACG | 0.421 |
| CTAAACTC | 0.0155 |
| ATGGGAGA | -0.251 |
| AAACTGAC | -0.0907 |
| CCGGAACA | -0.189 |
| AGAGGGTG | -0.171 |
| CATCGTCA | -0.163 |
| GCAGATCA | -0.161 |
| AACGAGAA | 0.422 |
| ATCCCGTA | 0.373 |
| CTCACGAA | 0.0214 |
| AGCGTTCC | 0.117 |
| ACCGACAT | 0.199 |

| Sequence | PBM E-score |
| --- | --- |
| AGGTTCGG | 0.022 |
| GGTACAGA | -0.0181 |
| ACTCAGTC | -0.097 |
| GGACGAGA | -0.00291 |
| GGTTCGTA | 0.445 |
| GATTCCCC | -0.214 |
| AAGTCGTA | 0.416 |
| GGTACAAA | 0.0128 |
| ATAGACAT | -0.151 |
| TAATTGGA | -0.00998 |
| CCTTGTCC | -0.205 |
| AGCGAATG | 0.177 |
| ATAAGTCC | -0.0003 |
| GCTCTTAA | 0.108 |
| CTTGACTC | -0.0404 |
| CGGATACC | 0.0516 |
| AGCTGCAT | -0.108 |
| AATCCATG | -0.252 |
| GTGCCAAC | -0.0672 |
| CCCGTAAC | 0.248 |
| ATGACTAC | 0.0234 |
| ATGGTGGG | -0.278 |
| CTAGCCCA | -0.335 |
| ACACGATA | 0.15 |
| ATATACGA | 0.492 |

| Sequence | PBM E-score |
| --- | --- |
| GTAACGAC | 0.326 |
| GACGAACC | 0.0416 |
| GCGAGAGC | 0.23 |
| CACACTTA | -0.00527 |
| CGTAACGA | 0.374 |
| CCGTACCA | 0.368 |
| AAGGTCAG | -0.239 |
| ACCGAGGT | 0.169 |
| GTTTACAA | 0.164 |
| CCGTTAAA | 0.33 |
| AAGCTGCG | -0.0191 |
| ACATTCGG | 0.0333 |
| GTATAATA | 0.375 |
| ACCGATTG | 0.0763 |
| AGTCTACA | -0.115 |
| GTAGGAAC | 0.13 |
| CACTAGCC | -0.0426 |
| GCACCGAA | 0.0996 |
| AGCGTGAA | -0.0302 |
| CGTTTGGC | 0.409 |
| CGTTCGTC | 0.293 |
| CCGACGCG | 0.16 |
| CTATACCC | 0.0307 |
| TCTGATCA | -0.317 |
| AGCGAGGG | 0.245 |

| Sequence | PBM E-score |
| --- | --- |
| AACGATCC | 0.345 |
| AGCGATCA | 0.11 |
| AACAGTTA | -0.135 |
| GGATCGCC | -0.0204 |
| ACGAGGTG | 0.367 |
| GAATCGTA | 0.387 |
| GGCCATGA | -0.134 |
| AGTCAAGG | -0.208 |
| ATGTATAC | 0.263 |
| CAACTGCG | -0.0371 |
| ACAGTACC | -0.176 |
| CTCGTAAC | 0.425 |
| CCTTGCGA | -0.195 |
| GAACGAGA | 0.457 |
| GGTCGCAC | 0.138 |
| CACACACC | 0.0034 |
| AAAATGTC | 0.14 |
| CCTGGGAC | -0.25 |
| ATCGATAG | -0.0178 |
| GGTACGGA | 0.355 |
| CACGATAA | 0.074 |
| ATCCTTAC | -0.0381 |

Reference: the supplement of paper PMC3334620
